# Screen size: about 2,100 compounds; about 320 (15%) were called active. Another 52% or so got no clear call; they are omitted. The list shows a part of the results. A number with no mark means an inactive call. Calls come from the whole dose curve; as a rule, active = well fitted cell-killing curve with a large enough effect; inconclusive = small, poorly fitted or top-dose-only effect, or effect the other way; inactive = flat fitted curve, though single readings scatter.
# Test: Viability Counterscreen for CMV-Luciferase Assay of Inhibitors of ATXN expression; note: nearly all actives have a fitted effect of over 55% in size
# Details: HEK-293 CMV-luciferase cells viability, protease fluorescence, 24 h; activity change, negative = cytotoxicity: at the top concentration
# Summary of the method: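 Compounds are tested in a dilution series on HEK-293 cells carrying the CMV-driven luciferase. After a 24 hr incubation, a protease substrate (25 uM final, 30 min) gives the viability fluorescence, and SteadyGlo gives the reporter luminescence.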
# % is set by controls: 0 for no effect and ±100 for the full control effect; potency is the fitted concentration of half-maximal effect.
Structure (SMILES),Potency,"activity change, negative = cytotoxicity"
O=[N+]([O-])c1ccc(/C=N/N=C/c2ccc([N+](=O)[O-])o2)o1,4.47 µM (active),–
Cc1ccccc1N=Nc1ccc(O)c2ncccc12,7.94 µM (active),–
CCN(CC)CCC(c1ccc2c(c1)OCO2)c1c(OC)cc(OC)c2c(-c3ccccc3)cc(=O)oc12 (configuration not stated),17.8 µM (active),–
COc1ccc(C(=O)NC(=C(Cl)Cl)S(=O)(=O)c2ccc(C)cc2)cc1,–,-28.4%
O=C(Nc1cnn(C23CC4CC(CC(C4)C2)C3)c1)c1cnn2c(C(F)(F)F)cc(-c3ccco3)nc12,12.6 µM (active),–
CCCc1ccc(O)c(N=Cc2cc(Br)cc(OCC)c2O)c1,–,-3.44% [at 57.5 µM]
S=C(NCCCN1CCOCC1)N1CCN(c2nc(-c3ccccc3)cs2)CC1,–,-1.81% [at 57.5 µM]
NC(=O)CC(NC(=O)Cc1ccc(Br)cc1)c1ccc(NC2CCCC2)c([N+](=O)[O-])c1 (configuration not stated),3.16 µM (active),–
O=C(CCc1ccccc1)N/N=C/c1cc(Br)ccc1O,–,-29.8%
CC(=O)c1cccc(NC(=O)C2Cc3c(-c4cccc(C(C)=O)c4)ccnc3O2)c1 (configuration not stated),–,-24.8%
Cc1ccc(S(=O)(=O)Nc2cccc3cccnc23)cc1,–,21.9% [at 57.5 µM]
COCC(C)n1c(C)cc(C(=O)COC(=O)c2cccn2C)c1C (configuration not stated),–,6.82%
CC(C)(C)OC(=O)CNC(=O)c1[nH]cnc1C(=O)Nc1ccc(CNC(=O)OC(C)(C)C)cc1,–,-25.6% [at 57.5 µM]
c1ccc2c(c1)c1c(c3ccccc32)CN2CCCC2C1 (configuration not stated),–,-17.1% [at 57.5 µM]
COc1ccc2c(c1)C(SCC(=O)NCCc1ccc(Cl)cc1)CC(C)(C)O2 (configuration not stated),–,0.357%
O=C(Nc1cccc(Br)c1)c1ccc(Cl)c(S(=O)(=O)N2CCOCC2)c1,–,-10.5%
NNc1nc(N)c2c(n1)-c1ccccc1CC21CCCC1,–,-20.6% [at 57.5 µM]
CCN(CC)S(=O)(=O)c1ccc(N/N=C/c2cc(OC)ccc2O)nc1,–,-22.1%
O=C1N/C(=N/N=C/c2ccccc2O)SC1Cc1ccc(F)cc1 (configuration not stated),14.1 µM (active),–
O=C1C=C(NCCc2cc(Br)c(O)c(Br)c2)C(=O)c2ncccc21,8.91 µM (active),–
C=CCc1cccc(/C=N/NC(=O)CNc2ccccc2)c1O,–,-12.7%
C=CCc1cccc(CNc2nc3ccccc3n2C(C)C)c1O,–,-1.07% [at 57.5 µM]
Cc1ccc(C(=O)COC(=O)c2ccc3c(c2)C(=O)N(c2cccc4ncccc24)C3=O)cc1,22.4 µM (active),–
CSc1sc(C(=O)NN)c2c1C1(CCC2)SCCS1,–,5.91% [at 57.5 µM]
O=C(c1c(F)cccc1F)N1CCCC(c2nc(-c3ccc(Cl)cc3)no2)C1 (configuration not stated),–,-6.28% [at 57.5 µM]
N#Cc1c(NCCN)nc(-c2ccco2)c2c1CCCC2,–,-25.6% [at 57.5 µM]

Structure (SMILES),Potency,"activity change, negative = cytotoxicity"
CC(=O)N1c2ccc(S(=O)(=O)N3CCC(C(=O)Nc4cccc(C(F)(F)F)c4)CC3)cc2CC1C (configuration not stated),–,-28.3% [at 57.5 µM]
N#CCc1nc2ccccc2c(=O)[nH]1,–,4.06% [at 57.5 µM]
OCCN1CCN(C2CCC(c3ccc(F)cc3)c3ccc(F)cc32)CC1 (configuration not stated),–,-5.95% [at 57.5 µM]
CCN(CCCn1c(=S)[nH]c2ccc(N3CCOCC3)cc2c1=O)c1ccccc1,–,19.1%
CC(=O)c1ccc(C(=O)Nc2nnc(-c3ccc(Cl)cc3)o2)cc1,–,-18.4%
COc1ccc([C@@]2(C(C)C)ON(c3ccccc3C(F)(F)F)C2=O)cc1,–,-16.8%
O=c1[nH]c(CN2CCN(c3ncccn3)CC2)nc2c(Br)cc(Br)cc12,–,13.6%
COc1ccc(CNC(=O)Nc2nc(C(N)Cc3ccc(Cl)cc3)cs2)cc1 (configuration not stated),22.4 µM (active),–
O=C(N/N=C\c1cc(Cl)ccc1O)c1ccc(S(=O)(=O)N2CCCCC2)cc1,–,9.18%
COc1cc2c(C(=O)N3CCOCC3)c(CSc3ccccc3)n(C)c2cc1Br,–,3.39% [at 57.5 µM]
O=C(NNC(=O)c1cnccn1)c1ccc(Cl)c(Cl)c1,22.4 µM (active),–
Cc1nnc(SC(C)C(=O)Nc2ccc(Cl)cn2)n1Cc1ccccc1 (configuration not stated),–,-1.27% [at 57.5 µM]
COc1ccc(/C=C/C(=O)Nc2cccc(S(=O)(=O)N3CCCC3)c2)cc1OC,–,17.8%
CC(C)Nc1nc(NC(C)C)nc(N(C#N)CCOc2ccc(Cl)cc2Cl)n1,–,-13.3%
Nc1ncn([C@@H]2O[C@H](CO)[C@@H](O)[C@H]2O)c(=O)n1,6.31 µM (active),–
Cc1cc(C)c2nc(NNC(=O)c3ccc(S(=O)(=O)N4CC(C)CC(C)C4)cc3)sc2c1 (configuration not stated),–,-17.8% [at 57.5 µM]
Nc1nc(NCCc2ccccc2)nc(NCc2ccccc2)c1[N+](=O)[O-],–,-23.9% [at 57.5 µM]
NC(=O)c1c(NC(=O)c2ccc(S(=O)(=O)N3CCOCC3)cc2)sc2c1CCCCC2,–,-7.77%
Cc1cc(N/N=C/c2ccc(O)cc2O)nc(-n2nc(C)cc2C)n1,10 µM (active),–
CC(=O)c1c(C)[nH]c(C(=O)Nc2nc(-c3ccc(-c4ccccc4)cc3)cs2)c1C,11.2 µM (active),–
O=C(Nc1ccc(N2CCN(C(=O)c3ccccc3)CC2)c(Cl)c1)c1ccc(Br)o1,–,-24.8%
CN(C)CCCN(C(=O)CCc1ccccc1)c1nc2ccc(Br)cc2s1,22.4 µM (active),–
CC(=O)NC(c1ccco1)c1cc(Cl)c2cccnc2c1O (configuration not stated),–,-1.71% [at 57.5 µM]
COc1ccc(C)cc1NC(=O)COC(=O)c1c(C)nn(-c2ccccc2)c1C,–,-23.2% [at 57.5 µM]
CCOC(=O)COc1ccc(Br)cc1/C=C/c1[nH]c(=O)[nH]c(=O)c1[N+](=O)[O-],–,-25.5%
CCC(C)(C)c1ccc(OCCCC[n+]2ccccc2)c(C(C)(C)CC)c1,–,-7.4%

# — PubChem BioAssay AID1745849 (National Center for Advancing Translational Sciences (NCATS), 2022)
